PubChem BioAssay AID1851 (National Center for Advancing Translational Sciences (NCATS), 2009)
Screen size: about 16,000 compounds; about 5,100 (32%) were called active. Not shown: some 25% with an inconclusive outcome. Calls follow the shape of the dose curve; as a rule, active = well fitted curve in the direction sought with a large enough effect; inconclusive = small, poorly fitted or top-dose-only effect, or effect the other way; inactive = no such curve, though single readings can be large or run the other way. Some of the results follow.

Molecular target: Cytochrome P450 3A4 (Homo sapiens) (UniProt P08684)
Sequence (P08684 whole entry, looked up): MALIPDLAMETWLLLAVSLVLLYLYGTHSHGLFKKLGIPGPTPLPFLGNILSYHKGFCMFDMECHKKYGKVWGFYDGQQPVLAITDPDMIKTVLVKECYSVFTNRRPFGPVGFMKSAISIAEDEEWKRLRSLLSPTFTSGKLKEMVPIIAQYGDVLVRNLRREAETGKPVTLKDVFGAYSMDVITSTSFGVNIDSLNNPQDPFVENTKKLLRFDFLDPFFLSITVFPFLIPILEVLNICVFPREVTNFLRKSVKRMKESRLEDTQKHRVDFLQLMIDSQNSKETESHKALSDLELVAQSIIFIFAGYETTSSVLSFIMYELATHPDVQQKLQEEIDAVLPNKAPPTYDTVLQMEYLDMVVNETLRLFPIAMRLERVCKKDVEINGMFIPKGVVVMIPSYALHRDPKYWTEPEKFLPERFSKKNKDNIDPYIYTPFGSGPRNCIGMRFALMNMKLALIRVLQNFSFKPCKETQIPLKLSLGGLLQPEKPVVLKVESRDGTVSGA
Assay: Cytochrome panel assay with activity outcomes
Conditions: recombinant CYP, pro-luciferin dealkylation, luminescence, p450-cyp3a4; series mostly up to 57.1 µM; activity, negative = inhibition: at the top concentration
% is scaled to controls: 0 for no effect and ±100 for the full control effect.

activity, negative = inhibition, inactive:
CC(=O)OC[C@@H]1O[C@@H](O/N=C2/C[C@@H](O)[C@@H](O)[C@@H]3[C@@H]4C(=O)N(C[C@@H]5CCCO5)C(=O)[C@H]4CC[C@@H]23)[C@H](OC(C)=O)[C@H](OC(C)=O)[C@@H]1OC(C)=O -14.3% [at 11.4 µM]
CCC(C)NCc1ccc(C(=O)OC)o1 (configuration not stated) -4.07%
C[C@H](C[C@H](N)C(=O)O)C(=O)O -6.08%
O=C(O)[C@@H](O)[C@@H](O)[C@H](O)[C@H](O)CO -3.9% [at 11.4 µM]
CCn1nc(C)c(NC(=O)/C=C/c2cnn(C)c2C)c1C -3.52%
CCCCCCCCCCCCCCCC(=O)NC(C)C -13.2%
N#Cc1c(-c2ccccc2)ccnc1Oc1ccccc1 12.9%
CCC(C)NC(=O)c1ccccc1NC(=O)Nc1ccccc1 (configuration not stated) -20%
CN(C)CCNc1ncnc2c1sc1nc(N3CCOCC3)c3c(c12)CC(C)(C)SC3 -10.7%
COc1ccc(NC(=O)Cn2cccc2)c(OC)c1 -28.6%
Cc1ccc(-n2c(=O)[nH]cc(C(=O)N3CCc4ccccc43)c2=O)cc1 -21.6%
CC(=O)N1CCC2(CCCN(c3ccccn3)C2)CC1 -26.5%
O=C(CN(Cc1ccccc1)S(=O)(=O)c1ccc2c(c1)OCCO2)N/N=C/c1ccc(F)cc1 0.145% [at 2.29 µM]
O=C(Nc1cccc(C(=O)Nc2ccc(S(=O)(=O)O)c3cc(S(=O)(=O)O)cc(S(=O)(=O)O)c23)c1)Nc1cccc(C(=O)Nc2ccc(S(=O)(=O)O)c3cc(S(=O)(=O)O)cc(S(=O)(=O)O)c23)c1 2.17%
CC(C)(N=NC(C)(C)C1=NCCN1)C1=NCCN1 -8.65% [at 11.4 µM]
CC[N+](C)(C)c1cccc(O)c1 -3.37%
COc1ccccc1CN1CCC2(CC1)CCN(C(C)=O)CC2 -8.53%
COc1ccc(NC2=NC(=S)N(c3ccc(C)cc3)C23CCCCC3)cc1 -24.1%
CC(C)CCNC(=O)Cc1ccccc1[N+](=O)[O-] -33.7%
CNc1cc(-c2ccccc2C)ncn1 -9.16%
CCN(CC)c1cc(C)c2cc(NC(=O)CNC(C)=O)ccc2n1 -3.72% [at 11.4 µM]
NC(N)=N[C@@H]1C(O)[C@H](N=C(N)N)[C@@H](O)C(O)[C@H]1O (some centres not stated) 12.2% [at 11.4 µM]
Cc1nn2c([nH]c(=O)c3ccccc32)c1C=O 3.01%
CCNc1ncc2ncc(=O)n(C3CC3)c2n1 -18.8%
C[C@H]1C[C@H]2[C@H]3CCC4=CC(=O)C=C[C@@]4(C)[C@]3(F)[C@H](O)C[C@]2(C)[C@@]1(O)C(=O)COP(=O)(O)O 7.91% [at 11.4 µM]
O=C1c2ccccc2S(=O)(=O)N1CCCCN1CCN(c2ncccn2)CC1 -10.4%
CN1CCC2(CC1)CCN(C(=O)c1cc(C(F)(F)F)cc(C(F)(F)F)c1)CC2 -4.42%
CN(C)CCNS(=O)(=O)N(C)C -13.5% [at 11.4 µM]
CCOC(=O)c1nc2sc(C)c(C)c2c(=O)[nH]1 -5.37%
O=C(O)c1ccccc1N[C@H](c1ccccc1)c1ccc2cccnc2c1O -13.5% [at 11.4 µM]
CC(C)(C)c1cc2c(O)c(c1)Cc1cc(C(C)(C)C)cc(c1O)Cc1cc(C(C)(C)C)cc(c1O)Cc1cc(C(C)(C)C)cc(c1O)Cc1cc(C(C)(C)C)cc(c1O)Cc1cc(C(C)(C)C)cc(c1O)Cc1cc(C(C)(C)C)cc(c1O)Cc1cc(C(C)(C)C)cc(c1O)C2 -24.5% [at 11.4 µM]
CCSc1nnc(NC(=O)C(C(F)(F)F)C(F)(F)F)s1 -17%
CSc1cc(C)nc(NC(C)=O)n1 -0.518%
O=C1CSC2(CCN(CCCN3c4ccccc4Sc4ccc(Cl)cc43)CC2)N1 -14.4% [at 11.4 µM]
C[C@@H]1NCC[C@H](CC(=O)O)[C@H]1CC(=O)O 0.412% [at 11.4 µM]
CO[C@@H]1COC(=O)C/C=C\[C@H](C)[C@H](OC)COC(=O)[C@H]2CCCN2C(=O)C/C=C\[C@H]1C -14.8% [at 11.4 µM]
COc1ccc(NC(=O)CSC2=NC(=O)CC(C)=N2)cc1 -14.6%
CCOC(=O)c1ccccc1Oc1c(F)c(F)nc(NCCO)c1F -28.7%
O=C(/C=C/c1ccc2ccccc2c1)c1ccoc1 -18.6%
O=C(Nc1ccccc1)c1cc(-c2ccccc2Cl)no1 -22.5%
Cn1c(Oc2ccccc2)c(C=O)c2ccccc21 9.35%
O=C(O)c1ccc2c(c1)C(=O)N(C(Cc1ccc(O)cc1)C(=O)O)C2=O (configuration not stated) 5.23%
CC(=O)NS(=O)(=O)c1ccc(NC(=O)NC2CCCCC2)cc1 -6.87%
CSc1nnc(-c2sccc2OCc2ccccc2)n1C -26.2%
CCOC(=O)COc1c(C=O)cc(Br)cc1OC -7.04%
CCc1cc2c(nc1CC)CCN(CC/C(C)=N/O[C@@H](C)c1cn([C@@H]3COC[C@@H]3O)nn1)C2 -5.44% [at 11.4 µM]
CCOC(=O)Nc1ccc(S(=O)(=O)NCc2ccccc2)cc1 -5.85%

AC50, active:
COc1ccc(-c2cc(-c3c(O)c(OC)c4occc4c3OC)[nH]n2)cc1OC 7.94 µM
c1ccc(CNc2nc(-c3ccc4c(c3)OCO4)nc3ccccc23)cc1 1 µM
Cc1ccc(C)c(-c2nn(-c3cc(N4CCN(CCO)CC4)ccc3[N+](=O)[O-])c(=O)c3ccccc23)c1 12.6 µM
Cc1cc(C=O)c(C)n1-c1ccc(NC2CCCC2)c([N+](=O)[O-])c1 4.47 µM
CN(C)C(=O)c1ccc(-c2nc(NCc3ccccc3)c3ccccc3n2)cc1 15.8 µM
Cc1ccccc1-c1nccc(NCCN2CCOCC2)n1 25.1 µM
O=C(CN1CCCCC1)Nc1nnc(-c2ccc([N+](=O)[O-])cc2)s1 7.94 µM
COc1ccc2[nH]cc(CCNc3ncncc3-c3cccc(NS(C)(=O)=O)c3)c2c1 0.398 µM
Cc1ccc(SCC(=O)NNC(=O)C2CCCCC2)cc1 7.94 µM
CC1Cc2ccccc2N1C(=O)Cn1c(=O)cc(O)c2ccccc21 (configuration not stated) 25.1 µM
Cc1cccc(CNc2ncnc3ccc(-c4c(C)noc4C)cc23)c1 0.794 µM
COc1ccc(NC(C)=O)cc1NC(=O)CN1CCN(C2c3ccccc3-c3ccccc32)CC1 10 µM
Cc1nc2nc(SCC(=O)NCc3ccco3)nn2c(C)c1Cc1c(F)cccc1Cl 10 µM
Cc1cc(C)c(C#N)c(SCS(=O)c2ccc(C(C)(C)C)cc2)n1 (configuration not stated) 7.94 µM
O=C(CCCN1C(=O)c2cccc3cccc(c23)C1=O)N1CCc2ccccc2C1 5.01 µM
CN1CCc2c(c3c(n2C)CCN(C)[C@H]3c2ccccc2F)[C@@H]1c1ccccc1F 7.94 µM
CCOC(=O)C1=C(CSc2nc3ccccc3s2)NC(=O)NC1c1cccc([N+](=O)[O-])c1 (configuration not stated) 6.31 µM
O=C(c1ccncc1)N1CCC[C@@]2(CCN(c3ccccc3)C2)C1 3.16 µM
O=c1c(-c2ccccc2)nc2cnc(N3CCNCC3)nc2n1Cc1ccc(F)cc1 3.16 µM
COc1ccc(-c2nc3cnc(N4CCNCC4)nc3n(Cc3cccc(OC)c3)c2=O)cc1 15.8 µM
C=CCOc1c(Br)cc(CNc2ccc(NC(=O)C(C)C)c(OC)c2)cc1OC 3.55 µM
COc1ccccc1OCCn1cc(C(=O)c2ccco2)c2ccccc21 3.98 µM
COc1ccc(OCCNS(=O)(=O)c2ccc3oc4ccccc4c3c2)cc1 7.08 µM
Cc1ccc(C(=O)NNC(=O)CSc2nnc(-c3ccncc3)n2-c2ccc(C)cc2)cc1 3.16 µM
Cc1cccc(NC(=S)N/N=C/c2ccc([N+](=O)[O-])s2)c1 22.4 µM
CCOc1c(Cl)cc(C(=O)Nc2ccccc2-c2ccccc2)cc1Cl 14.1 µM
c1cncc(-c2ccc3ncnc(NCCN4CCOCC4)c3c2)c1 12.6 µM
C=CCNc1oc(/C=C/c2ccccc2)nc1C#N 15.8 µM
CCCn1c(/C=C/c2ccccc2)nc2ccccc21 17.8 µM
CC1CCN(CC(=O)N2c3ccccc3Sc3cc4ccccc4cc32)CC1 3.98 µM
C/C(=N\OC(=O)NC1CCCCC1)c1sc(-c2ccccc2)nc1C 15.8 µM
O=C(O)CN1CCN(Cc2ccc(F)cc2Cl)C1=O 2.24 µM
C=CCOC(=O)C1=C(C)NC(SCC(=O)OCC)=C(C#N)C1c1ccc(C)cc1 (configuration not stated) 2.24 µM
Cc1noc(C)c1-c1cncnc1NCCN1CCOCC1 6.31 µM
Cc1ccc(OCC(O)Cn2c3ccccc3c3ccccc32)cc1 (configuration not stated) 17.8 µM
O=C(c1cccc(F)c1)N1CCC[C@@]2(CCN(c3ccccc3)C2)C1 6.31 µM
COc1ccccc1NC(=O)N1CCCC1C(=O)NCc1ccc2c(c1)OCO2 (configuration not stated) 0.355 µM
COC(=O)c1sccc1NC(=O)CSc1ccccc1NS(=O)(=O)c1ccc(Cl)cc1 3.55 µM
COc1ccccc1-c1nc(NCc2cccnc2)c2ccccc2n1 10 µM
Cc1nc(NC(=O)c2ccco2)sc1-c1csc(Nc2ccc(Cl)cc2Cl)n1 5.01 µM
Cc1n[nH]c(=S)n1/N=C/c1ccccc1OCc1ccc(Cl)cc1 1.26 µM
Cc1nn(S(=O)(=O)c2cccs2)c(C)c1Sc1ccc([N+](=O)[O-])cc1 2.82 µM
COc1ccc2c(c1)Cc1cc(N=[N+]([O-])c3ccc4c(c3)Cc3cc(OC)ccc3-4)ccc1-2 5.01 µM
c1ccc2c(N3CCOCC3)nc(-c3ccoc3)nc2c1 6.31 µM

AC50, inactive:
Cc1cc(=O)[nH]c(-n2[nH]c(C)cc2=O)n1
